Data: PubChem BioAssay (Tox21)
Several values for one entry are separate records, joined by “and”; a condition that tells them apart may be missing. Equal entries are not always repeated. Inconclusive results are not listed. Entries that show only a call come without a potency. Where a structure was tested more than once in an assay, its records may differ in their call. Activity calls are given as the source filed them. Calls follow the shape of the dose curve; as a rule, active = well fitted cell-killing curve with a large enough effect in the repeat runs; inconclusive = weak or mixed curves, or effect the other way; inactive = flat fitted curve, though single readings scatter.

Assay: qHTS assay to identify small molecule agonists of the androgen receptor (AR) signaling pathway in the presence of an antagonist - cell viability counter screen (AID 1259379); also: nearly all actives have a fitted effect of over 25% in size
Details: MDA-kb2 viability, CellTiter-Fluor, 16 h; series mostly up to 92.4 µM
From the text: National Center for Advancing Translational Sciences [NCATS]
NIH Chemical Genomics Center [NCGC]
U.S. Environmental Protection Agency [EPA]
National Institutes of Environmental Health Sciences [NIEHS]
National Toxicology Program [NTP]
U.S. Food and Drug Administration [FDA]
Androgen receptor (AR) is an important member of nuclear receptor family. Its signaling plays a critical role in AR-dependent prostate cancer and other androgen related diseases. Considerable attention has been given in the past decades to develop methods to study and screen for the environmental chemicals that have the potential to interfere with metabolic homeostasis, reproduction, developmental and behavioral functions. Therefore AR binding assay for screening against androgen agonists and antagonists can be used to identify potential endocrine disruptors.
MDA-kb2 cells (from ATCC, deposited by Wilson et al.) are human breast carcinoma cells that were stably transfected with a luciferase reporter gene under control of the MMTV promoter that contains response elements for both androgen receptor (AR) and glucocorticoid receptor (GR). This particular screening for measuring luciferase reporter gene activity using MDA-kb2 cells against Tox21 10K library compounds is a confirmation study on agonist mode screening in the presence of AR-antagonist compound (Nilutamide) at 3.0uM final concentration. The cytotoxicity of the compounds was tested in parallel by measuring the cell viability using CellTiter-Fluor assay system (Promega, Madison, WI) in the same wells.
Tox21 Assay Protocol Summary:
MDA-kb2 cells (cells cultured without CO2) were dispensed at 3,000 cells/well in 4uL of culture medium into white wall/solid-bottom 1536-well plates (Corning Life Sciences, Corning, NY) using a Multidrop Combi (Thermo Fisher Scientific Inc., Waltham, MA) dispenser. The assay plates were incubated at 37C and 0% CO2 for 5hr. One uL of 3.0uM (final concentration) Nilutamide or assay buffer was added using two separate tips of Flying Reagent Dispenser (FRD, Aurora Discovery, San Diego, CA). Then 23nL of compounds dissolved in DMSO at 15 concentrations and positive controls were transferred to the assay plates using a Pintool station (Wako, San Diego, CA). The assay plates were incubated at 37C and 0% CO2 for 16 hr. After 15hr incubation at 37C, 1uL/well CellTiter-Fluor reagent (Promega Corporation) was added to each well of the assay plates using FRD. After 1hr incubation at 37C and 0% CO2, the fluorescence signal was measured using a ViewLux plate reader (PerkinElmer, Shelton, CT).
Potency is read from the fitted curve at half-maximal effect.

Row | Structure (SMILES) | Potency
1 | C/C=C/C(=O)O | inactive
2 | CC(C)=CCC/C(C)=C\CO | inactive
3 | O=C(/C=C/C=C/c1ccc2c(c1)OCO2)N1CCCCC1 | inactive
4 | O=C(COc1ccc(Cl)cc1)N1CCN(Cc2ccc3c(c2)OCO3)CC1 | 68.6 µM (active) and inactive
5 | O=C=Nc1ccc(Cc2ccc(N=C=O)cc2)cc1 | inactive
6 | CCC(C)(O)CCCC(C)C (stereo not given) | inactive
7 | CN(C)CCC=C1c2ccccc2CCc2ccccc21 | inactive
8 | CC(C)CC(C)(O)C#CC(C)(O)CC(C)C (stereo not given) | inactive
9 | OC(CCl)CCl | inactive
10 | c1ccc(Nc2ccccc2)cc1 | 43.2 µM (active) and inactive
11 | Nc1ccc(Cl)cc1Cl | inactive
12 | C#C[C@]1(O)CC[C@H]2[C@@H]3CCc4cc(OC)ccc4[C@H]3CC[C@@]21C | inactive
13 | COc1c(Cl)c(Cl)c(Cl)c(Cl)c1Cl | inactive
14 | CC(=O)c1ccccn1 | inactive
15 | c1ccc2sc(SSN3CCOCC3)nc2c1 | inactive
16 | C#C[C@]1(O)CC[C@H]2[C@@H]3CCC4=Cc5oncc5C[C@]4(C)[C@H]3CC[C@@]21C | inactive
17 | CN1C(C(=O)Nc2ccccn2)=C(O)c2ccccc2S1(=O)=O | inactive
18 | O=CCCCC=O | inactive
19 | O=C(c1ccccc1)c1ccccc1O | inactive
20 | CC(C)OC=O | inactive

Row | Structure (SMILES) | Potency
21 | CCCCC(CC)COC(=O)c1ccc(N(C)C)cc1 (stereo not given) | inactive
22 | O=C(Nc1ccc(Cl)cc1)Nc1ccc(Cl)c(Cl)c1 | 21.6 µM (active) and 24.3 µM (active) and 26.6 µM (active)
23 | Nc1ncnc2nc[nH]c12 | inactive
24 | OC1CCCCCCCCCCC1 | inactive
25 | O=CCc1ccccc1 | inactive
26 | Cc1cccc([N+](=O)[O-])c1C | inactive
27 | CC(CCC(=O)O)(c1ccc(O)cc1)c1ccc(O)cc1 | inactive
28 | Cc1ncc[nH]1 | inactive
29 | Cc1c(C(N)=O)cc([N+](=O)[O-])cc1[N+](=O)[O-] | inactive
30 | OC[C@H]1O[C@@H]2O[C@H]3[C@H](O)[C@@H](O)[C@@H](O[C@H]4[C@H](O)[C@@H](O)[C@@H](O[C@H]5[C@H](O)[C@@H](O)[C@@H](O[C@H]6[C@H](O)[C@@H](O)[C@@H](O[C@H]7[C@H](O)[C@@H](O)[C@@H](O[C@H]8[C@H](O)[C@@H](O)[C@@H](O[C@H]1[C@H](O)[C@H]2O)O[C@@H]8CO)O[C@@H]7CO)O[C@@H]6CO)O[C@@H]5CO)O[C@@H]4CO)O[C@@H]3CO | inactive
31 | O=C(/C=C/c1ccccc1)OCc1ccccc1 | inactive
32 | CCCCC(CC)COCC1CO1 (stereo not given) | inactive
33 | COC(=O)CCC(=O)OC | inactive
34 | CCCCOCCOCCO | inactive
35 | O=S(=O)(O)c1ccc(O)cc1 | inactive
36 | CC(=O)CC/C=C(\C)CCC=C(C)C | inactive
37 | NNc1ccc(C(=O)O)cc1 | inactive
38 | OCCO | inactive
39 | CCCC(=O)O | inactive
40 | Cc1[nH]c(=O)c(C#N)cc1-c1ccncc1 | inactive
